The results in this text go back to PubChem BioAssay AID2536 (National Center for Advancing Translational Sciences (NCATS), 2010).

Calls of active or inactive are those of the source. Calls come from the whole dose curve; as a rule, active = well fitted curve in the direction sought with a large enough effect; inactive = no such curve, though single readings can be large or run the other way.

Pyruvate kinase PKM (Homo sapiens), sequence (P14618 whole entry, looked up, canonical isoform): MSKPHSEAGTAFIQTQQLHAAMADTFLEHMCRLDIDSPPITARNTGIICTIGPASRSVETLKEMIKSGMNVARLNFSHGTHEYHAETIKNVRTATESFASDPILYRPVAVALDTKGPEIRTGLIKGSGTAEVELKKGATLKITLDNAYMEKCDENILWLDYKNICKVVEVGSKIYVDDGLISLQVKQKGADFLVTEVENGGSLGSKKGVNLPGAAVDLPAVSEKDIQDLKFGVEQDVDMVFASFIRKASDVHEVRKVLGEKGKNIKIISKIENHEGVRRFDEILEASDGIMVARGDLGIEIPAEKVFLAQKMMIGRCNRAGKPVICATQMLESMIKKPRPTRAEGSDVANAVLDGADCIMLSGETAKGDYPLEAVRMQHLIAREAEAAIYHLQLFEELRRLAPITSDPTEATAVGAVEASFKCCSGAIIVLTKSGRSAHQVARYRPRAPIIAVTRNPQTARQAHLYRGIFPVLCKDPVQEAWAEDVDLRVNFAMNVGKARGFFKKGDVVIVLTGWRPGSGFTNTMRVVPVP

The experiment addresses Pyruvate kinase PKM (Homo sapiens) (UniProt P14618). The experiment in a line: Secondary Concentration-Response Assay for Activators of Human Muscle isoform 1 Pyruvate Kinase: for Probe SAR. To be noted: purified hPK-M1, ATP production, Kinase-Glo luminescence. The text has this: NIH Chemical Genomics Center [NCGC]
Matthew G. Vander Heiden, M.D., Ph.D. [Harvard Medical School, 77 Avenue Louis Pasteur, Boston, MA 02115]
Human pyruvate kinase […] (hPK-M1) enzyme was supplied as a highly purified (>95% pure) preparation from Harvard Medical School and assayed for its ability to generate ATP from ADP using phosphoenolpyruvate (PEP) as a substrate. ATP generation was detected in a coupled reaction by luciferase-mediated luminescence, an ATP-dependent process. Pyruvate kinase substrates, PEP and ADP, were present in the assay at Km and approximately 10-fold below Km respectively. The enzyme was assayed at an intermediate level of activity to screen for both inhibitors and activators.
NCGC Assay Protocol Summary for M1-isoform:
Three uL of substrate mix (at r.t.) in assay buffer (50 mM Imidazole pH7.2, 50 mM KCl, 7 mM MgCl2, 0.01% Tween 20, 0.05% BSA) was dispensed into white solid bottom 1,536 well microtiter plates so that the final concentrations of substrates in the assay were 0.1 mM ADP and 0.5 mM PEP. 23 nL of compound were delivered by a pin tool and 1 uL of enzyme mix (final concentration of 1 nM) in assay buffer (4 degree Celsius) was added. Plates were incubated at room temperature for 1 hour. Two uL of detection mix (Kinase-Glo, Promega; at 4 degree Celsius protected from light) was added and luminescence read by a ViewLux (Perkin Elmer) at 1 second exposure/plate. Data were normalized to the uninhibited (row 31). Additionally, a no enzyme and 5-fold enzyme control was dispensed in row 32, split equally between the two conditions.
For the compound `O=C1CCc2cc(S(=O)(=O)Nc3cc(F)cc(Cl)c3)c(F)cc2N1`, the max response was 1.25% (inactive). The same measure for `Cc1ccc(N[S+](=O)([O-])c2cc3c(cc2CCc2ccccc2)NC(=O)CO3)cc1C`: -3.27% (inactive); for `CCNc1cccc(S(=O)(=O)N2CCCN(S(=O)(=O)c3ccc4c(c3)OCCO4)CC2)c1`: 8.55% (inactive); for `COc1cccc(Cn2ncc3c4sc(SC)cc4n(C)c3c2=O)c1`: 13.2% (inactive).

With `O=C1CCc2cc(S(=O)(=O)Nc3ccc(F)c(Cl)c3)ccc2N1`, the max response was -1.6% (inactive). The figure for `N#Cc1ccc(NS(=O)(=O)c2ccc3c(c2)CCC(=O)N3)cc1` is 5.23% (inactive); for `Cc1ccc(NS(=O)(=O)c2cc3c(cc2C)OCC(=O)N3)cc1C` it is 2.47% (inactive). The figure for `Cc1ccc(NS(=O)(=O)c2ccc3c(c2)CC(=O)N3)cc1C` is 23.4% (inactive); for `Cc1cc2c(s1)c1cnn(Cc3ccccc3F)c(=O)c1n2C` it is -9.51% (inactive). The figure for `Cc1ccc(Cl)cc1NS(=O)(=O)c1cc2c(cc1F)NC(=O)CC2` is -4.17% (inactive); for `Cc1c(Cl)cccc1NS(=O)(=O)c1cc2c(cc1F)NC(=O)CC2` it is 0.151% (inactive); for `O=C1CCc2cc(S(=O)(=O)Nc3ccc(Cl)c(Cl)c3)ccc2N1` it is 4.63% (inactive). As for `N#Cc1cccc(NS(=O)(=O)c2ccc3c(c2)CCC(=O)N3)c1`, the max response is -2.21% (inactive). `Cc1ccc(NS(=O)(=O)c2ccc3c(c2)CCC(=O)N3)cc1F`: the max response was 0.0639% (inactive).

For `CNc1cc2c(cc1S(=O)(=O)Nc1ccc(C)c(C)c1)CCC(=O)N2`, the max response was -0.656% (inactive).

`Cc1ccc(NS(=O)(=O)c2cc3c(cc2Cl)CCC(=O)N3)cc1Cl`: the max response is 4.8% (inactive). The same measure for `Cn1c2cc(S(C)=O)sc2c2cnn(Cc3cccc(N)c3)c(=O)c21` (stereo not given): 2.91% (inactive); for `Cc1ccc(NS(=O)(=O)c2cc3c(cc2F)NC(=O)CC3)cc1Cl`: 4.95% (inactive); for `CN(C)c1cccc(S(=O)(=O)N2CCCN(S(=O)(=O)c3ccc4c(c3)OCCO4)CC2)c1`: 1.92% (inactive). In the case of `Cc1cc(NS(=O)(=O)c2ccc3c(c2)CCC(=O)N3)ccc1F`, the max response is 2.58% (inactive). Take `Cc1cc2c(s1)c1cnn(Cc3c(Cl)ccc(C)c3F)c(=O)c1n2C`: the max response is 4.91% (inactive).

Turning to `O=C1CCc2cc(S(=O)(=O)Nc3cccc(B(O)O)c3)ccc2N1`, the max response is -3.5% (inactive). Regarding `O=C1CCc2cc(S(=O)(=O)Nc3ccc4c(c3)CCC4)ccc2N1`, the max response is -1.18% (inactive). The figure for `O=C1CCc2cc(S(=O)(=O)Nc3ccc(Cl)c(Cl)c3)c(F)cc2N1` is 2.68% (inactive). For the compound `Cc1c(Cl)cccc1NS(=O)(=O)c1cc2c(cc1Cl)CCC(=O)N2`, the max response was 0.521% (inactive). The figure for `Cc1ccc(NS(=O)(=O)c2ccc3c(c2)N(C)C(=O)CO3)cc1C` is 1.15% (inactive); for `O=S(=O)(c1ccc2c(c1)OCCO2)N1CCN(S(=O)(=O)c2c(F)cccc2F)CC1` it is -8.27% (inactive). The figure for `Cc1cc(NS(=O)(=O)c2ccc3c(c2)CCC(=O)N3)ccc1Cl` is -0.197% (inactive). As to `Cc1ccc(NS(=O)(=O)c2cc3c(cc2N(C)C)CCC(=O)N3)cc1C`, the max response is -0.287% (inactive). In the case of `Cc1ccc(NS(=O)(=O)c2ccc3c(c2)C(Cl)(Cl)C(=O)N3)cc1C`, the max response is 0.115% (inactive).

As to `Cc1cc2c(s1)c1cnn(Cc3cc(F)c(F)cc3F)c(=O)c1n2C`, the max response was -8.12% (inactive). With `CC(=O)N1c2ccc(S(=O)(=O)Nc3ccc(C)c(C)c3)cc2CC1C` (stereo not given), the max response is 13.1% (inactive). Turning to `CNc1cccc(S(=O)(=O)N2CCCN(S(=O)(=O)c3ccc4c(c3)OCCO4)CC2)c1`, the max response is 3.54% (inactive).

Regarding `O=C1CCc2cc(S(=O)(=O)Nc3ccc4ncccc4c3)ccc2N1`, the max response is -1.75% (inactive).

For the compound `Cc1ccc(Cl)cc1NS(=O)(=O)c1cc2c(cc1Cl)CCC(=O)N2`, the max response was 1.5% (inactive). The figure for `COc1cccc(Cn2ncc3c4sc(S(C)=O)cc4n(C)c3c2=O)c1` (stereo not given) is 3.1% (inactive); for `O=C1CCc2cc([S+](=O)([O-])NC3CCOCC3)ccc2N1` it is -5.17% (inactive). The figure for `Cc1cc2c(s1)c1cnn(Cc3cc(F)ccc3F)c(=O)c1n2C` is 4.73% (inactive). The same measure for `CC(C)Nc1cccc(S(=O)(=O)N2CCCN(S(=O)(=O)c3ccc4c(c3)OCCO4)CC2)c1`: 4.41% (inactive); for `CSc1cc2c(s1)c1cnn(Cc3cccc(N)c3)c(=O)c1n2C`: 7.82% (inactive).
